Screening data from PubChem.
RORg inh = inhibitors of mouse ROR gamma transcriptional activity | P51450 | Drosophila S2 Gal4-RORgamma UAS-luciferase reporter, 20 h | Potency, µM (top dose mostly 53.6 µM), for the others: at the highest dose activity change, negative = inhibition, actives largely listed as inhibitors | 5.4% of 310,000 active | AID 2551; also: potency is read from the fitted curve at half-maximal effect; % is scaled to controls: 0 for no effect and ±100 for the full control effect; nearly all actives have a fitted effect of over 60% in size
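Read-out: Photinus luciferase luminescence; inhibitors lower reporter signal. Insect Schneider cells with Gal4-ROR gamma fusion under metallothionein promoter, UAS reporter; 700 uM final copper sulfate induction, 20 hr, ambient temperature.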
Six1-Eya2 inh = Six1/Eya2 interaction inhibition; Q15475+O00167; AlphaScreen GST-Six1/His-Eya2 binding, biochemical; stronger effect = lower value; activity change, % (test concentration not listed); 0.56% of 360,000 active; AID 651725; in the data active = activity change below about -65%; inconclusive = mostly about -30% to -63%; also: % is scaled to controls: 0 for no effect and ±100 for the full control effect
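GST-Six1 + His-Eya2 (5X stock: 250/500 nM); Tris pH 8.0, 300 mM NaCl, 0.05% BSA, 0.02% Tween 20; GSH donor/Ni acceptor beads; 1 h 37 °C dark; AlphaScreen readout.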
MBNL1-CUG inh = inhibitors of human MBNL1 binding to CUG repeat RNA; 0.036% of 280,000 active; TR-FRET MBNL1-His/biotin-(CUG)12 binding, 665/545 ratio; Potency, µM (doses to about 57.5 µM), inactives show top-dose activity change, negative = inhibition, actives largely listed as inhibitors; AID 2675; active = well fitted inhibition curve with a large enough effect in the signal ratio, with a control signal flat, not every such curve was filed as active; inconclusive = small, poorly fitted or top-dose-only effect, or effect the other way, or a change in a side signal; inactive = no such curve, though single readings can be large or run the other way; the % refers to the signal ratio; also: potency is read from the fitted curve at half-maximal effect; % is scaled to controls: 0 for no effect and ±100 for the full control effect
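TR-FRET between His-tagged MBNL1 and biotin-(CUG)12 RNA, detected with Tb anti-His antibody (0.055 ng/ul) and streptavidin-XL665 (5 nM), 60 min at room temperature. Compounds titrated 92 nM to 58 uM; 665/545 nm ratio normalized to buffer and complex controls.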
Gal4-VP16 FLuc = inhibits Gal4-VP16 luciferase reporter, ROR gamma counter-screen. Drosophila S2 Gal4-VP16 UAS-luciferase, luminescence, 20 h. Potency, µM (doses to about 53.6 µM), without a hit: at the highest dose activity, negative = inhibition, actives largely listed as inhibitors. 3.5% of 310,000 active. AID 2546;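 also: Gal4-VP16 expression switched on by copper sulfate through the metallothionein promoter; potency is read from the fitted curve at half-maximal effect; % is scaled to controls: 0 for no effect and ±100 for the full control effect; nearly all actives have a fitted effect of over 50% in size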
CBFb RUNX1 block = CBF-beta/RUNX1 interaction disruption; Q01196+Q13951; AlphaScreen CBFb-His/RUNX1-biotin binding, biochemical; Potency, µM (top dose mostly 59.8 µM), without a hit: at the top dose activity, negative = inhibition, hits mostly inhibitors; 230,000 tested, under 10 active; also: % of control where 0% means no effect
Target sequence (Q01196 whole entry, looked up): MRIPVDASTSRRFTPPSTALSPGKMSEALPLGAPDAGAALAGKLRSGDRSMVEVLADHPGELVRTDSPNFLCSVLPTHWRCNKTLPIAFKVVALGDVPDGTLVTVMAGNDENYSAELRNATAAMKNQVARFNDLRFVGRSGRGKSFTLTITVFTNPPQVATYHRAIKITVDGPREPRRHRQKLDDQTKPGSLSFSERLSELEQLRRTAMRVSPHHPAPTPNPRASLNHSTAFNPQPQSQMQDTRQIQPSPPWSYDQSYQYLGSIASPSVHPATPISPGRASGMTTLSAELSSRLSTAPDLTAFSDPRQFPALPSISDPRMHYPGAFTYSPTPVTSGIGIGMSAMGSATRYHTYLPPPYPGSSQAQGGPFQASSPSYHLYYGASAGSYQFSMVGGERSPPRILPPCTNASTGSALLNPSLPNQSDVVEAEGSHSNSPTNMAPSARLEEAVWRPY
Target sequence (Q13951 whole entry, looked up): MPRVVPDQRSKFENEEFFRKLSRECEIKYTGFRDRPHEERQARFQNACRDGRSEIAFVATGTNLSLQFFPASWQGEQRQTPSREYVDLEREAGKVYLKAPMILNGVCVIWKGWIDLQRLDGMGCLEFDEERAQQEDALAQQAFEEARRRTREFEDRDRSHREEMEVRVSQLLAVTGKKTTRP
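Compounds were screened at multiple concentrations against a preformed CBF-beta(His)/RUNX1(biotin) complex (30 nM of each) for 15 min at room temperature, followed by 90 min with nickel and streptavidin beads and AlphaScreen reading.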
CtBP-E1A inh = inhibitors of CtBP/E1A interaction | AlphaScreen GST-E1A/His-CtBP binding, 1536-well; stronger effect = lower value | activity change, % (no concentration beside the values) | 0.49% of 340,000 active; in the data active = activity change below about -65%; inconclusive = mostly about -30% to -63%; also: % is scaled to controls: 0 for no effect and ±100 for the full control effect
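In 5 uL wells, 23 nL compound meets equimolar GST-E1A and His-CtBP (5X stock 125 nM each) for 2 h, 37 °C. Beads (5X, 50 ug/mL) then 1 h, 37 °C, dark.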
Starred values were filed as active, the others as inactive; ? = inconclusive; . = no result shown; [ ] = dose if it differs, or a comment. Only some compounds are listed: those with a hit (about 5.5% of all), similar ones and a draw of the others. Unless noted, calls follow the shape of the dose curve; as a rule, active = well fitted curve in the direction sought with a large enough effect; inconclusive = small, poorly fitted or top-dose-only effect, or another doubt; inactive = no such curve, though single readings can be large; an effect the other way counts as inactive or inconclusive.

SMILES	RORg inh	Six1-Eya2 inh	MBNL1-CUG inh	Gal4-VP16 FLuc	CBFb RUNX1 block	CtBP-E1A inh
COc1ccccc1NC(=O)/C(C#N)=C/c1ccncc1	?	2	-7%	2.5µM*	.	12
COc1ccc(C2=Nn3c(nnc3-c3cccc(OC)c3OC)SC2)c(OC)c1	?	.	.	18µM*	-3%	.
COc1cccc(-c2nnc(NC(=O)c3ccc(Cl)s3)o2)c1	0.25µM*	-27	-20%	0.22µM*	-1%[2.36 µM]	-3
CCN(C)C1CN(Cc2cn(Cc3ccc(Cl)cc3)nn2)S(=O)(=O)C1 (configuration not stated)	.	1	.	.	.	4
Clc1ccc(C2=NNC(=NCc3ccccc3)SC2)cc1	5µM*	-22	2%	?	-3%	?
COC(=O)C1=C(C(=O)OC)SC(=C2C(=S)C(C)(C)N(C(=O)C3CC3)c3ccccc32)S1	8%	-77*	11%	1%	.	-80*
COc1ccc(/C=C2\SC(=S)N(CCC(=O)Nc3ccc(C(=O)O)cc3)C2=O)cc1	-39%	1	13%	5%	.	.
Cc1cnc(CNc2ccnc(-c3cccc(NS(C)(=O)=O)c3)n2)cn1	1%	.	.	-10%	.	.
COc1ccc(N2CCN(C(=O)c3ccc4c(c3)[nH]c(=S)n3c5ccccc5nc43)CC2)cc1	-26%	.	26%	1%	-3%	.
COc1ccc(-c2cc(=O)c3ccccc3o2)cc1OC	-27%	.	.	0%	.	.
Cc1cccc(NC(=S)NNC(=O)c2ccco2)c1	-21%	-16	-11%	-8%	15%	-22
CCOC(=O)C1=C(C)Nc2nnnn2C1c1c[nH]c2ccccc12 (configuration not stated)	49%	.	-5%	22µM*	-2%	.
COc1ccccc1NC(=O)CC1S/C(=N/N=C(\C)C2CCCCC2)NC1=O (configuration not stated)	-13%	-3	9%	0%	.	-1
CCC1(c2ccccc2)NC(=S)N(c2ccc(C)cc2)N1 (configuration not stated)	5µM*	4	0%	?	-2%	4
CO[C@H]1COC(=O)[C@@H](C)COC(=O)[C@@H](OCc2ccccc2)/C=C\[C@@H]1C	-17%[10 µM]	.	.	22%[10 µM]	12%[13.1 µM]	.
COc1cc(/C=C2/SC(=Nc3ccc(O)cc3)NC2=O)cc(OC)c1O	9%	-71*	11%	7%	-19%	0
Cc1ccc(NC(=O)Nc2ccc(F)c(Cl)c2)cc1	11%	9	0%	3%	8%	-10
O=C(NCc1nc2ccccc2[nH]1)c1cccc(S(=O)(=O)N2CCOCC2)c1	19%	-4	-7%	-2%	1%	-8
O=C(CN1CCN(c2ccccc2)CC1)Nc1nnc(-c2ccccc2)s1	?	13	3%	-30%	-1%	23
O=C(N/N=C/CCc1ccccc1)c1ccc(CN2c3cccc4cccc(c34)S2(=O)=O)cc1	11µM*	11	72%	?	-3%	4
Cc1cccc(NC(=O)c2nc[nH]c2C(=O)N[C@@H](C)C(=O)OC(C)(C)C)c1	3.2µM*	-6	-2%	7.1µM*	16%	-7
CCCOc1ccc(C(=O)Nc2ccc(S(=O)(=O)NC3=NCCCCC3)cc2)cc1	.	-28	.	.	.	-1
Oc1ccc(/C=N/N=C(c2ccccc2)c2ccccc2)c(O)c1O	?	-24	7%	?	?	-17
CCn1cc(SCC(=O)N2CCOCC2)c2ccccc21	-2%	3	-2%	1%	6%	-5
CCN1CCN(C(c2cccs2)C(C)NC(=S)Nc2cccc(C)c2C)CC1 (configuration not stated)	11µM*	6	-12%	-3%	7%	3
SMILES	RORg inh	Six1-Eya2 inh	MBNL1-CUG inh	Gal4-VP16 FLuc	CBFb RUNX1 block	CtBP-E1A inh
C/C(=N/NC(=O)CN(c1ccccc1)S(=O)(=O)c1ccccc1)c1ccccc1O	0.71µM*	-2	9%	0.79µM*	.	.
CCOC(=O)C(C)CC(C)C(=O)N1CCOCCOCCN(C(=O)C(C)CC(C)C(=O)OCC)CCOCC1 (configuration not stated)	-17%	2	6%	1%	6%	0
O=C(NCc1ccccc1F)C1CCCN(C(=O)NC2CCCCC2)C1 (configuration not stated)	3%	-3	11%	-14%	-3%	-14
Cc1ccc(CSC(Nc2ccc(F)cc2)=C(C#N)C#N)cc1	?	2	-7%	25µM*	4%	3
O=c1[nH]c2sc3c(c2c(=O)n1Cc1ccccc1)CCC3	-15%[10 µM]	-1	0%	-1%	-9%	5
Cc1ccc(C)c(S(=O)(=O)NCC(=O)Nc2ccc3c(c2)OCO3)c1	0%	3	-2%	-2%	.	-8
Cc1cc(N=NC(=O)c2ccccc2)ccc1O	?	4	7%	?	-2%	.
CC(C)Oc1ccc(C(=O)NCCCNC(=O)c2cccnc2)cc1	12%	4	7%	-3%	.	6
c1ccc(OCCNc2ccn3nc(-c4ccc(OCCN5CCOCC5)cc4)cc3n2)cc1	.	-26	.	.	.	-19
Brc1ccc(-c2csc(N3CCOCC3)n2)cc1	-1%	-3	7%	24%[10 µM]	4%	1
CCOC(=O)c1cnc(-n2nc(C)cc2C)nc1NNc1nc(C)cc(C)n1	4µM*	-4	.	?	-2%	.
CCOC(=O)c1cc(-c2ccccc2)nc2c1c(C)nn2-c1ccccn1	4µM*	0	15%	11µM*	5%	6
COC(=O)c1c(C)[nH]c(C(=O)/C=C/c2ccc(C)cc2)c1C	0.32µM*	-1	4%	4µM*	0%	-15
NNC(=S)Nc1ccc(Cl)cc1	11µM*	-12	-7%	?	-12%	-12
COC(=O)C(c1ccccc1)C(CC(=O)c1ccccc1)c1ccccc1 (configuration not stated)	.	1	.	.	.	5
Oc1ccccc1/C=N/Nc1nn[nH]n1	?	-91*	10%	-1%	?	.
Cc1noc(C)c1C(=O)N1CCCC(C(=O)c2cccc(OC(C)C)c2)C1 (configuration not stated)	1%	1	5%	17%	6%	4
Cc1cccc(C(=O)Nc2ccc(C(=O)N3CCCCC3C)cc2)c1 (configuration not stated)	43%	24	-2%	13%	.	3
Cc1ccc(C(=O)Nc2ccc(C(=O)N/N=C/c3ccccn3)cc2)cc1	?	?	11%	?	.	?
COc1cc(NC(=S)NC2CC2)c(OC)cc1Cl	10µM*	-1	0%	?	5%	7
O=C(OCc1nc2scc(-c3ccccc3)c2c(=O)[nH]1)c1cc(Cl)ccc1[N+](=O)[O-]	11µM*	-20	14%	?	-6%	3
CC1C/C(=N\NC(=S)NC(C)C)CC(C)(C)C1 (configuration not stated)	1.6µM*	-2	-7%	4µM*	-2%	-2
S=C(Nc1cccnc1)NC1CCCC1	1%	10	-2%	-8%	-4%	3
